Source: PubChem BioAssay (several laboratories)
Rows were chosen to be rich in hits. Some 4.6% of all compounds tested hit in one or more screens of this group.
IL1B cytotox: HUVEC cytotoxicity counter-screen, IL-1B stimulated | actives 0.41% (n = 94,000) | HUVEC cell count loss, Hoechst imaging | cell count reduction, % at 2 µM;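 active means cell count reduction more than 3 SD above the screen-wide mean, cut at about 70% in these data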;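 further: normalized per plate to untreated control cells as the no-loss baseline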
sEH activator: activators of human soluble epoxide hydrolase; purified human sEH enzymatic activity, activator screen; activation, % at 2 µM; actives 0.04% (n = 91,000); in the data active means activation above about 37%
sEH inh: inhibitors of human soluble epoxide hydrolase. P34913. recombinant human sEH enzymatic activity assay. actives 0.34% (n = 91,000). inhibition, % at 2 µM; in the data active means inhibition above about 80%
IL1B NFkB pot: enhances IL-1B driven NFkB nuclear translocation; AID 819; activation, % at 2 µM; actives 0.3% (n = 94,000); HUVEC IL-1B NFkB p65 nuclear translocation imaging;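 active means activation above 40%, about the mean plus 3 SD, also judged a hit on visual image review; inconclusive means activation above 40% but not a hit on visual review; inactive means activation not above 40% and no visual hit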;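 further: percent activation is computed from the nuclear over cytoplasmic p65 intensity ratio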
Cav32 inh: blocks human Cav3.2 T-type calcium channel. actives 4% (n = 100,000). B-score at 10 µM. Cav3.2-expressing cells, Fluo-4 calcium fluorescence FDSS; hits give low values;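 active means single-dose well whose peak fluorescence ratio is a statistical outlier from its plate by either plate-standardised score or position-corrected B-score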
NFkB transloc inh: blocks IL-1B driven NFkB nuclear translocation in HUVEC cells | HUVEC IL-1B NFkB p65 nuclear translocation imaging | inhibition, % at 2 µM | actives 0.43% (n = 94,000);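 active means inhibition above about 30% together with a positive call from visual inspection of the well image, limit read from the data; inconclusive means inhibition above a set limit but visual check negative; inactive means inhibition not above a set limit, visual check negative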;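 further: nuclear over cytoplasmic p65 intensity ratio measured by imaging; 0% = IL-1B stimulated DMSO wells and 100% = unstimulated DMSO wells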
* hit, by the source's call; ? = inconclusive; nt = no result given.

SMILES | IL1B cytotox | sEH activator | sEH inh | IL1B NFkB pot | Cav32 inh | NFkB transloc inh
COc1ccc(OC)c(NC(=O)c2cn(C)c(=O)c3cc(OC)c(OC)cc23)c1 | -14 | -15 | 16 | 6 | nt | -6
O=C(NC1CCCc2ccccc21)C1CCN(S(=O)(=O)c2cccc3nonc23)CC1 (centres undefined) | 3 | -52 | 54 | -8 | -0.39 | 8
CCCNS(=O)(=O)c1ccc(CCC(=O)Nc2cc(Cl)ccc2Oc2ccccc2)cc1 | nt | nt | nt | nt | -7* | nt
Cc1cccc(NC(=O)CNc2cc(C)ccc2C)c1 | -2 | 7 | -7 | 9 | -5.8* | -9
O=C(Nc1ccccc1)N(CCc1nc2ccccc2[nH]1)C1CCCC1 | 12 | 15 | -18 | -7 | -2.6 | 6
Cc1ccc(C(=O)Nn2c(N)c(S(=O)(=O)c3ccc(C)cc3)c3nc4ccccc4nc32)cc1 | 12 | -11 | 9 | 20 | -5.5* | -20
CCCN1C2CCCC1CC(NC(=O)Nc1ccc(C(C)C)cc1)C2 (centres undefined) | 0 | -7 | 8 | -1 | -4.9* | 1
O=C(CCc1nc(-c2ccccc2)c(-c2ccccc2)o1)OCc1ccc(Cl)cc1 | -7 | 6 | -3 | -14 | -4.3* | 14
O=C(c1ccsc1)N1CCN(C(=O)c2cccs2)CC1 | 78* | 0 | -3 | -1 | 0.36 | 1
O=C(NCc1nc2ccccc2[nH]1)C1=C[C@H](c2ccc(C(F)(F)F)cc2)C[C@H](OCc2ccc(CO)cc2)O1 | nt | nt | nt | nt | -2.6 | nt
O=C(Cc1ccc(NS(=O)(=O)c2ccc(F)cc2)cc1)NCc1ccccc1 | 7 | -13 | 16 | 34 | -5.2* | -34
CCn1cnc2scc(-c3ccccc3)c2c1=O | -1 | 5 | 0 | 3 | -0.055 | -3
O=C(COn1nnc2ccc(C(F)(F)F)cc21)Nc1nnc(-c2ccccc2)o1 | -1 | 20 | -21 | 4 | -0.44 | -4
COc1ccc(N2CCN(Cc3nc4c(c(=O)n(C)c(=O)n4C)n3CC(C)=O)CC2)cc1 | -1 | -5 | 8 | 15 | 0.13 | -15
N#CC1=C(N)OC2=C(C(=O)CCC2)C1c1ccccc1 (centres undefined) | 4 | -6 | 6 | 7 | -0.92 | -7
CCOc1ccc(-n2c(COc3ccc(C)cc3)nnc2SCC(N)=O)cc1 | 6 | -4 | 3 | 20 | -1.2 | -20
COc1ccc(CCNC(=O)C(=O)NCc2ccc(C(C)C)cc2)cc1OC | -63 | -2 | 3 | -8 | -7.3* | 8
CCCCNS(=O)(=O)c1ccc2nc(SCC(=O)Nc3sccc3C#N)[nH]c2c1 | 5 | 0 | -2 | -4 | -3.5* | 4
CCOC(=O)Nc1ccc2c(CN3C(=O)NC(CC)(CC)C3=O)cc(=O)oc2c1 | 25 | 4 | -2 | -1 | 1 | 1
CCCC(=O)NC(=S)Nc1cccc(Cl)c1N1CCCCC1 | -48 | 3 | -3 | 20 | -5* | -20
COC(=O)c1c(C)oc2ccc(OC(=O)N3CCOCC3)cc12 | -13 | 14 | -12 | 7 | -0.0038 | -7
CC(C)N(C(=O)CSc1nnc(-c2cc3ccccc3cc2O)n1Cc1ccco1)C(C)C | -12 | 10 | -12 | -2 | -6.6* | 2
COc1cc(C(=O)NC2CC3CCCC(C2)N3CC(=O)Nc2ccccc2)cc(OC)c1OC (centres undefined) | 6 | -4 | 4 | 7 | 4.4* | -7
Cc1ccccc1-c1coc2cc(O)ccc2c1=O | -15 | -12 | 14 | 5 | -0.097 | -5
Cc1noc(C)c1S(=O)(=O)N(CCc1ccccc1)Cc1ccccc1 | -4 | nt | nt | ? | -4.7* | -48
SMILES | IL1B cytotox | sEH activator | sEH inh | IL1B NFkB pot | Cav32 inh | NFkB transloc inh
O=C(NCCC1=CCCCC1)C1CCN(c2nc3ccccc3o2)CC1 | 8 | -85 | 85* | 10 | -3.3 | -10
CC(=O)Nc1nc(C=C(Cl)Cl)cs1 | nt | nt | nt | nt | -0.86 | nt
CCOc1ccc(N/C(C)=C/C(=O)c2ccc(C)o2)cc1 | 0 | -4 | 4 | 5 | -1.6 | -5
Cc1ccc(-n2nc3c(c2NC(=O)c2c(-c4ccccc4Cl)noc2C)CSC3)cc1 | 1 | 0 | -1 | 10 | -6* | -10
COc1ccc(N(CC(=O)NC2CCCC2)C(=O)Cn2nnc(-c3ccc(C)cc3)n2)cc1 | 12 | -12 | 14 | 31 | -6.7* | -31
COc1ccc(C2NC(=S)N(c3ccccc3)C(C)=C2C(=O)Nc2ccccc2)cc1 (centres undefined) | -88 | -10 | 10 | 22 | -2.7 | -22
Cc1oc(-c2ccc(Cl)cc2)nc1CN1CCCC(C(=O)NCc2ccccn2)C1 (centres undefined) | -9 | 5 | -4 | -7 | 0.7 | 8
O=c1cc(Nc2ccc3c(c2)OCCO3)[nH]c(=O)n1-c1ccc(Br)cc1 | 2 | 5 | -2 | 8 | -0.12 | -8
Cc1nc2c(C)cccc2cc1C(=O)N/N=C/c1ccc(N(C)C)cc1 | -10 | 6 | -2 | -2 | -2 | 2
Cc1ccc(C(C(=O)NC2CCCC2)N(C(=O)Cc2cccs2)c2ccc(C)c(C)c2)o1 (centres undefined) | 2 | 16 | -12 | -8 | -2.3* | 8
O=C(CCn1c(=S)[nH]c2ccccc2c1=O)NCC1CCCO1 (centres undefined) | 6 | 5 | -6 | -2 | -4.5* | 2
CCOC(=O)c1sc(NC(=O)c2ccc(C)s2)cc1C | -6 | -86 | 87* | 1 | -0.065 | -1
CCOc1ccc(C(F)(F)F)cc1NC(=O)c1ccc(OC)c([N+](=O)[O-])c1 | 50 | 3 | -2 | -6 | -1.6 | 6
Fc1ccc(-c2nc3n(n2)Cc2ccccc2-3)cc1 | -18 | -4 | 4 | -2 | 0.02 | 2
CCCCCCn1c(N2CCN(c3cccc(Cl)c3)CC2)nc2c1c(=O)[nH]c(=O)n2C | -9 | 2 | -3 | 10 | -1.9 | -10
O=C(Nc1ccccc1C(F)(F)F)c1ccc(CN2CCC(Cc3ccccc3)CC2)cc1 | -6 | -6 | 4 | 14 | -7.7* | -14
N#Cc1nc(COc2ccc(Cl)cc2)oc1N1CCCCCC1 | 4 | nt | nt | 1 | -5* | -1
CC1=C(C#N)C(c2ccc3ncccc3c2)C(C#N)=C(C)N1 | -23 | -3 | 6 | -50 | 0.37 | 50*
COc1ccc(Cl)cc1N(CC(=O)Nc1ccc2c(c1)OCCO2)S(C)(=O)=O | -16 | -1 | 1 | 6 | -1.1 | -6
CC(C)c1ccc(C(=O)CC2(O)C(=O)N(CN3CCOCC3)c3ccccc32)cc1 (centres undefined) | 26 | 11 | -7 | 10 | -5.8* | -10
O=C(CC1CCCCC1)c1c(O)c2ccccc2oc1=O | -7 | 2 | 1 | ? | -7.6* | -43
CC(C)(C)OC(=O)NCCCCCNC(=O)c1[nH]cnc1C(=O)N[C@@H](CCCCNC(=O)OC(C)(C)C)C(=O)OC(C)(C)C | nt | nt | nt | nt | -2.7* | nt
COc1ccc(NC(=O)c2cc3cc(OC)ccc3oc2=N)cc1 | nt | nt | nt | nt | -1.3 | nt
